Here are results for one sequence from article PMC7862700, “An all-to-all approach to the identification of sequence-specific readers for epigenetic DNA modifications on cytosine”.

Common to all, as to assay: DAPPL (digital affinity profiling via proximity ligation, sequencing); 10 mM Tris-HCl pH 7.5, 50 mM NaCl, 1 mM DTT, 4% glycerol, room temperature, 30 min; GST-TFs on glutathione beads, 16-mer random dsDNA library, 0.1% formaldehyde crosslink after washing; high values mean tight binding
In one assay the target is T1, FLI1 (Homo sapiens, UniProt Q01543 1-452).
T1 sequence: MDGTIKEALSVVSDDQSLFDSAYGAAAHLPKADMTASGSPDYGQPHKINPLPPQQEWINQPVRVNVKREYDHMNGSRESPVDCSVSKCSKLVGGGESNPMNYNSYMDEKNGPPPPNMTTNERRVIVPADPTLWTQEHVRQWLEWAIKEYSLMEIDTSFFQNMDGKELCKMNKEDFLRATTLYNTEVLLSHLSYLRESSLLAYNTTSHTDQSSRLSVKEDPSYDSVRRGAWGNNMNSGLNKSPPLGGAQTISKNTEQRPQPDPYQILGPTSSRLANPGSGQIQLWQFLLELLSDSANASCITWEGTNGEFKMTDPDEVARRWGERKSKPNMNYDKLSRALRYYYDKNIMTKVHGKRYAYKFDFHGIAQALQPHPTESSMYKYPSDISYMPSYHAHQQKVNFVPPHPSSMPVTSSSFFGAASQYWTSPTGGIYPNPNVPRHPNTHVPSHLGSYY
The settings on record: protein: recombinant; tags: N-terminal GST; dsDNA, one strand shown. In a few lines:
(§1)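 Binding signal is given per hexamer as its read frequency for a factor divided by its frequency in the tag-only sample. GST-fused human transcription factors were expressed in yeast, captured on glutathione beads, barcoded with DNA and pooled with that sample, then incubated with 200 nmole of a 16-mer random double-stranded DNA library in Tris/NaCl/DTT/glycerol buffer for 30 min at room temperature. The pools were then washed, crosslinked, proximity-ligated, amplified by PCR and sequenced on an Illumina NextSeq500.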

The target in a further assay is T2, ELK1 (Homo sapiens, UniProt P19419 1-428).
T2 sequence: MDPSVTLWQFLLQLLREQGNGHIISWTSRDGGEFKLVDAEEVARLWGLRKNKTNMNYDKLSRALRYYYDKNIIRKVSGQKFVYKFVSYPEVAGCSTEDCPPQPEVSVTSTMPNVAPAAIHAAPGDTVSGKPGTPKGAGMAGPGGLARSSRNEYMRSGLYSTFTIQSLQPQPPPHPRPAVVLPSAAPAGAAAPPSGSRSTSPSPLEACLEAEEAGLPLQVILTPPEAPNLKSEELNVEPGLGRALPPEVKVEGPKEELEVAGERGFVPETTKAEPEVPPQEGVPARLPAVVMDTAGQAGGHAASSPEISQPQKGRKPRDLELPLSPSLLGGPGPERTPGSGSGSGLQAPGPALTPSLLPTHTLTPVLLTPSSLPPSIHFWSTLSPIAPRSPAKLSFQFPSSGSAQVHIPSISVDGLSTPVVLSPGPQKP
Particulars: protein: recombinant; tags: N-terminal GST; dsDNA, one strand shown. In a few lines: as §1

The next assay deals with T3, GABPA (Homo sapiens, UniProt Q06546 1-454).
T3 sequence: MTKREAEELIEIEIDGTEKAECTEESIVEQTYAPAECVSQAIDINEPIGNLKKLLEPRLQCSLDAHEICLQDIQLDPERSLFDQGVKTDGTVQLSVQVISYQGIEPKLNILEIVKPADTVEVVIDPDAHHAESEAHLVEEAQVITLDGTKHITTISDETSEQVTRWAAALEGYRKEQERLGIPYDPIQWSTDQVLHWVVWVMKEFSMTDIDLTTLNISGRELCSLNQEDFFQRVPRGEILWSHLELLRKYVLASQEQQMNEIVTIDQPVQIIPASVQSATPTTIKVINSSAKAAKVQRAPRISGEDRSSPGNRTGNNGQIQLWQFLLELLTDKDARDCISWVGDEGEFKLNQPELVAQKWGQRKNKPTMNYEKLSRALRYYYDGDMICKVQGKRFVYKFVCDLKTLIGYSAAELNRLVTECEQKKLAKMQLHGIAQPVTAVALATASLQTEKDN
The settings on record: protein: recombinant; tags: N-terminal GST; dsDNA, one strand shown. In a few lines: as §1

For another assay, the target named is T4, ERG (Homo sapiens, UniProt P11308 1-479).
T4 sequence: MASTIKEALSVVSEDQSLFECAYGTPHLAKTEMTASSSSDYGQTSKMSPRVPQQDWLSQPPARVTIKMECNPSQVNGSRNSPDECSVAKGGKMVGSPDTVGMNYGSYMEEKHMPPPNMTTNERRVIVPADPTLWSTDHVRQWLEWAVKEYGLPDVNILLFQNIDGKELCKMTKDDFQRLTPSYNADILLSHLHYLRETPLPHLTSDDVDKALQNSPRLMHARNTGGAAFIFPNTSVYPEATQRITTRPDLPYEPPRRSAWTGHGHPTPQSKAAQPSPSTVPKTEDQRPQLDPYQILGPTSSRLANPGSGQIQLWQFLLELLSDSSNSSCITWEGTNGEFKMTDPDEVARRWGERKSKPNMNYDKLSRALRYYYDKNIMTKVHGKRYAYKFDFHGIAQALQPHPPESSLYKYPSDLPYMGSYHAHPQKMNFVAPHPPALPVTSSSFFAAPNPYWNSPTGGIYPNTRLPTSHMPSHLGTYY
The settings on record: protein: recombinant; tags: N-terminal GST; dsDNA, one strand shown. In a few lines:
as §1

A further assay has as its target ELF1 (Homo sapiens, UniProt P32519 1-619). Particulars: protein: recombinant; tags: N-terminal GST; dsDNA, one strand shown. In a few lines: as §1
The target in another assay is T5, EHF (Homo sapiens, UniProt Q9NZC4 1-300).
T5 sequence: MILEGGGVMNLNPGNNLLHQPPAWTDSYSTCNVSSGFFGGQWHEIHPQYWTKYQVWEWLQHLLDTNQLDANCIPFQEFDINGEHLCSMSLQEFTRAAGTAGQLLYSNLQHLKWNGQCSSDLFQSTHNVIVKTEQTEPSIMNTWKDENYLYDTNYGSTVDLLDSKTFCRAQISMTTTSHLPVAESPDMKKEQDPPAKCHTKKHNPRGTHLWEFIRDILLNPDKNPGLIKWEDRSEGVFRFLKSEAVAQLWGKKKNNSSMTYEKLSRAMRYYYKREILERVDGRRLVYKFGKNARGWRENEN
The settings on record: protein: recombinant; tags: N-terminal GST; dsDNA, one strand shown. In a few lines: as §1

For another assay, the target named is SPI1 (Homo sapiens, UniProt P17947 1-270). Particulars: protein: recombinant; tags: N-terminal GST; dsDNA, one strand shown. In a few lines: as §1
The target in another assay is SPIB (Homo sapiens, UniProt Q01892 1-262). The settings on record: protein: recombinant; tags: N-terminal GST; dsDNA, one strand shown. In a few lines: as §1
Chain of SPIB (Q01892 whole entry): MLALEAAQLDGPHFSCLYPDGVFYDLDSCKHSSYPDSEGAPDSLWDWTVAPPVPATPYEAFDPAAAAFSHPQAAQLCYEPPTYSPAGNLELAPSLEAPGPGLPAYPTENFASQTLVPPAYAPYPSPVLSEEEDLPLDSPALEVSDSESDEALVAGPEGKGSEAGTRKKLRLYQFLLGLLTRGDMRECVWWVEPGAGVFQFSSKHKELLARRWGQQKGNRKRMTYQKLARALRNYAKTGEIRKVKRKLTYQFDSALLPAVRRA
For another assay, the target named is T6, ELK3 (Homo sapiens, UniProt P41970 1-407).
T6 sequence: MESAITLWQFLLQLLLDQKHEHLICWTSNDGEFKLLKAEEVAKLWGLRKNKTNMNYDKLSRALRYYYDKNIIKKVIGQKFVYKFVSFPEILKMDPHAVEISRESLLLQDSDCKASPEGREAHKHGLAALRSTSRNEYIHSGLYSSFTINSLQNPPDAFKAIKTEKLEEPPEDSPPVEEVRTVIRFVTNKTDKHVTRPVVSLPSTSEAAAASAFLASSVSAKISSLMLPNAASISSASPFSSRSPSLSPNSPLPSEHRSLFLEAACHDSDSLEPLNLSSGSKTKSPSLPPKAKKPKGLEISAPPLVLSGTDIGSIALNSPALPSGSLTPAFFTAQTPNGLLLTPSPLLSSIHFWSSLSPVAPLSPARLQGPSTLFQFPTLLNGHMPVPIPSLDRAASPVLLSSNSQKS
The settings on record: protein: recombinant; tags: N-terminal GST; dsDNA, one strand shown. In a few lines:
as §1

The target in the next assay is T7, FEV (Homo sapiens, UniProt Q99581 1-238).
T7 sequence: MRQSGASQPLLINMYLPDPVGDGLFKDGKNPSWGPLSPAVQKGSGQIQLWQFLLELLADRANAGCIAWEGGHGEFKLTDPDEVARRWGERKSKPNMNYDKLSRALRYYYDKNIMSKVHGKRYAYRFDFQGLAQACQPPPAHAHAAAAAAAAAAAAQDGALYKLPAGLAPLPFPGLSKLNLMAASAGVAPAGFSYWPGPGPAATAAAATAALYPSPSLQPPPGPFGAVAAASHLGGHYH
Particulars: protein: recombinant; tags: N-terminal GST; dsDNA, one strand shown. In a few lines: as §1

In a further assay the target is ETV5 (Homo sapiens, UniProt P41161 1-510). The settings on record: protein: recombinant; tags: N-terminal GST; dsDNA, one strand shown. In a few lines: as §1
Chain of ETV5 (P41161 whole entry): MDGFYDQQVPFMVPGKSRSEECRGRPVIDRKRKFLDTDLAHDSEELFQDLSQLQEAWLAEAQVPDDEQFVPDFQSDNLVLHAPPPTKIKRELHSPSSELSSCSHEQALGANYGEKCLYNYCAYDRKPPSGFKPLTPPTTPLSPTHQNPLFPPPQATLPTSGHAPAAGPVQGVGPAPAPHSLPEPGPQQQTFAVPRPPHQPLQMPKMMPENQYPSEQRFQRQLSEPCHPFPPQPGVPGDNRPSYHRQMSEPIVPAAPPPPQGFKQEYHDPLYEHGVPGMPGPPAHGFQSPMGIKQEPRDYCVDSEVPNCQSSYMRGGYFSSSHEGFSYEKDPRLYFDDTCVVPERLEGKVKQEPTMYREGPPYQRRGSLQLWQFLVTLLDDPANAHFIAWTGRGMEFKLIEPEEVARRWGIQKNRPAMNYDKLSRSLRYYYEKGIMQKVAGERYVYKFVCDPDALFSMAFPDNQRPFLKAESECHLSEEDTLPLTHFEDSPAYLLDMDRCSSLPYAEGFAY
A further assay deals with HSF1 (Homo sapiens, UniProt Q00613 1-529). Particulars: protein: recombinant; tags: N-terminal GST; chain copies: 3; dsDNA, one strand shown. In a few lines:
as §1

The next assay concerns the target T8, SPIC (Homo sapiens, UniProt Q8N5J4 1-248).
T8 sequence: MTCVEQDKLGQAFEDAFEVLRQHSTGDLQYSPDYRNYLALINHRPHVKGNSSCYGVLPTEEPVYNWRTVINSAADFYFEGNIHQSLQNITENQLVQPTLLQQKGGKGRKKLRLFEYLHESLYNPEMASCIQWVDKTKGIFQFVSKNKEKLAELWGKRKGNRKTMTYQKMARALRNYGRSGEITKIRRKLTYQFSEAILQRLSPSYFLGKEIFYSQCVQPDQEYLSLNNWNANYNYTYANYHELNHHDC
Particulars: protein: recombinant; tags: N-terminal GST; dsDNA, one strand shown. In a few lines: as §1

The next assay has as its target ELF4 (Homo sapiens, UniProt Q99607 1-663). The settings on record: protein: recombinant; tags: N-terminal GST; dsDNA, one strand shown. In a few lines:
as §1

The next assay addresses T9, ELK4 (Homo sapiens, UniProt P28324-2 1-405).
T9 sequence: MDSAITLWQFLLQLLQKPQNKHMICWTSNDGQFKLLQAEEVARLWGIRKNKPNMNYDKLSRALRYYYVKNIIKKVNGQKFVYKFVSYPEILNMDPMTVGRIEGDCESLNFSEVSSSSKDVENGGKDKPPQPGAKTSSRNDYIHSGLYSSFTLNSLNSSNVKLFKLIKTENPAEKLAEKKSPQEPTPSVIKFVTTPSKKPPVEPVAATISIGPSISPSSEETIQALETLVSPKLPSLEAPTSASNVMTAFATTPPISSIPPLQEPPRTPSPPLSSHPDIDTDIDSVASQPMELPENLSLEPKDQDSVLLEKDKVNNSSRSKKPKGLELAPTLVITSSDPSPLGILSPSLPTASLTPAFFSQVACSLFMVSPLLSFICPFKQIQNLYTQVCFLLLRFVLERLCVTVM
Particulars: protein: recombinant; tags: N-terminal GST; dsDNA, one strand shown. In a few lines:
as §1

For another assay, the target named is T10, ETV2 (Homo sapiens, UniProt O00321 1-342).
T10 sequence: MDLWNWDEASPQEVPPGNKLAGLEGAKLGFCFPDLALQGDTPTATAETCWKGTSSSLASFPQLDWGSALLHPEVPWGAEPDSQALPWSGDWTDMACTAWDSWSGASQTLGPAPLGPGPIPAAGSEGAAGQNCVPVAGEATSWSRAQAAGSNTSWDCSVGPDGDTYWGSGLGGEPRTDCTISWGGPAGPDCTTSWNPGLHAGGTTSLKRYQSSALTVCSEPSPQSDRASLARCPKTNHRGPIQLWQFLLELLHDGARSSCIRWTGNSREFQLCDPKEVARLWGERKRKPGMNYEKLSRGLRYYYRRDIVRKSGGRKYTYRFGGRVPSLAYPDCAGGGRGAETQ
Particulars: protein: recombinant; tags: N-terminal GST; dsDNA, one strand shown. In a few lines:
as §1

The next assay deals with T11, ELF3 (Homo sapiens, UniProt P78545 1-371).
T11 sequence: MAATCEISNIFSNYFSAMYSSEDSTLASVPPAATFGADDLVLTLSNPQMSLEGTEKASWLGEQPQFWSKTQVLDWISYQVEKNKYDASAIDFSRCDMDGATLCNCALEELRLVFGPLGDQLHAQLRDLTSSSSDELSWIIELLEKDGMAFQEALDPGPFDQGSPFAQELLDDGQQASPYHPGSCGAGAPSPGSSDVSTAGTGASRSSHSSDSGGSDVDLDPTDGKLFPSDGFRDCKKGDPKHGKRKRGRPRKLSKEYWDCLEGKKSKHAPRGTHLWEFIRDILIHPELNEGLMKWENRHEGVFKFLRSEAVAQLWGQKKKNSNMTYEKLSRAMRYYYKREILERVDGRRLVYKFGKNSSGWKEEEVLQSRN
The settings on record: protein: recombinant; tags: N-terminal GST; dsDNA, one strand shown. In a few lines:
as §1

The next assay addresses CRX (Homo sapiens, UniProt O43186 1-299). Particulars: protein: recombinant; tags: N-terminal GST; dsDNA, one strand shown. In a few lines: as §1
Another assay has as its target ETV1 (Homo sapiens, UniProt P50549 1-477). The settings on record: protein: recombinant; tags: N-terminal GST; dsDNA, one strand shown. In a few lines: as §1

Chain of ETV1 (P50549 whole entry): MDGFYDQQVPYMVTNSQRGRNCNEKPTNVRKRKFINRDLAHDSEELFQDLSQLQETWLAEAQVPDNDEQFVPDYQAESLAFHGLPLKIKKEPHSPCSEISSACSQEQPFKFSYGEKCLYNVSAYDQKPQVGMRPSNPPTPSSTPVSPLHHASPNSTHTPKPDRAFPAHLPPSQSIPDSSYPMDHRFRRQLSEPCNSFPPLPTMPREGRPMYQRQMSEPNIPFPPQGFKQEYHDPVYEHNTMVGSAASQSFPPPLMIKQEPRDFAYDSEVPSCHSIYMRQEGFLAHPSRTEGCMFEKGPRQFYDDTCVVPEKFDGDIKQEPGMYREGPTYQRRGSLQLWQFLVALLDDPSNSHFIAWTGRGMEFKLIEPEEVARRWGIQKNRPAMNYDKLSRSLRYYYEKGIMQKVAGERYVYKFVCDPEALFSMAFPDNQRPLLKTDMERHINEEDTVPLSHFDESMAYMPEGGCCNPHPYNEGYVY
Chain of ELF4 (Q99607 whole entry): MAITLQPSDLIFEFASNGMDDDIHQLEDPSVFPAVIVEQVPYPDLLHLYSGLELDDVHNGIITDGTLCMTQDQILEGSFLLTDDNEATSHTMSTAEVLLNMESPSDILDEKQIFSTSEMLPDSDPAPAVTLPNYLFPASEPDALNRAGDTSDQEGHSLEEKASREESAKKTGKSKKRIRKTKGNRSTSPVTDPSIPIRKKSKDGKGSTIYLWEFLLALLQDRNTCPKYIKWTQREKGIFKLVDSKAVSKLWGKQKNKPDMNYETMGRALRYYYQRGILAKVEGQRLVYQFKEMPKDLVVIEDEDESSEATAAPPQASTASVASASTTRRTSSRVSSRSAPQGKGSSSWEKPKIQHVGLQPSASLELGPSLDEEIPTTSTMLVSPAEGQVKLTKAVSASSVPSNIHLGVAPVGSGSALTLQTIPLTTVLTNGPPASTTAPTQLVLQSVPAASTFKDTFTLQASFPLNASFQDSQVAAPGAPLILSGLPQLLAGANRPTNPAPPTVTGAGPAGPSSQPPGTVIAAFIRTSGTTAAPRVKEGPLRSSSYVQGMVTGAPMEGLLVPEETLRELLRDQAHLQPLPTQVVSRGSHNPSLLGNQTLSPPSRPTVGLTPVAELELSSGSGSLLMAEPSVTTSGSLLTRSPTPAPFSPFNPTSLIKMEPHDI
Chain of ELF1 (P32519 whole entry): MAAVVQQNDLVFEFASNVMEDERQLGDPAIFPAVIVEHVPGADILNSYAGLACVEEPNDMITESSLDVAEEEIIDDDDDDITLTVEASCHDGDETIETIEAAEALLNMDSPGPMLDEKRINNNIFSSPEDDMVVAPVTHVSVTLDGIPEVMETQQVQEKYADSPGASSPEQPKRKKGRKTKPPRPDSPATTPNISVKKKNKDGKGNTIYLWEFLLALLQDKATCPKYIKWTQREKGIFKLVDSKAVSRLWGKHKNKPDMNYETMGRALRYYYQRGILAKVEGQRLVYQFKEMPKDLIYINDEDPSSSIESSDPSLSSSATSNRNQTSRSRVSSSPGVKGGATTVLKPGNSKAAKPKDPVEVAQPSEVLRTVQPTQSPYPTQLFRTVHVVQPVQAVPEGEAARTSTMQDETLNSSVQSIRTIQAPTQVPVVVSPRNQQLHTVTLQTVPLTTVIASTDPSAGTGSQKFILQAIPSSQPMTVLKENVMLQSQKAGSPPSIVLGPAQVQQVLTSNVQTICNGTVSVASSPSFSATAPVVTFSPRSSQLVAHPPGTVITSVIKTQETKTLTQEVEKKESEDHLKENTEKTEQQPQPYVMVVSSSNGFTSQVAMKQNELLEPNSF
Chain of HSF1 (Q00613 whole entry): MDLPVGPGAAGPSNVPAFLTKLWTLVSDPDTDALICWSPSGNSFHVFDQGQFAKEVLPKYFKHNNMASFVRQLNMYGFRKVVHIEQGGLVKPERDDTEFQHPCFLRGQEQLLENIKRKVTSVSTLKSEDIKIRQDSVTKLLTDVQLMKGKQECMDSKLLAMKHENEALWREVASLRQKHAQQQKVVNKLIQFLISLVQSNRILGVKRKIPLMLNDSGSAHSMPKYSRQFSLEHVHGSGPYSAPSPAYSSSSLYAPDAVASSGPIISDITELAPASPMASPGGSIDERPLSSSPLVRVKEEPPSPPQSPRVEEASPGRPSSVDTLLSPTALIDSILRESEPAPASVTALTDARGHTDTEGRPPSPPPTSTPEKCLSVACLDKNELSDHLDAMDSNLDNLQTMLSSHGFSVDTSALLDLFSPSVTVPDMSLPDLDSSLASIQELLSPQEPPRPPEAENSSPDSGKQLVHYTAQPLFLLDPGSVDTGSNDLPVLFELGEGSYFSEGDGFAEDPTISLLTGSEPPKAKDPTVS
Chain of CRX (O43186 whole entry): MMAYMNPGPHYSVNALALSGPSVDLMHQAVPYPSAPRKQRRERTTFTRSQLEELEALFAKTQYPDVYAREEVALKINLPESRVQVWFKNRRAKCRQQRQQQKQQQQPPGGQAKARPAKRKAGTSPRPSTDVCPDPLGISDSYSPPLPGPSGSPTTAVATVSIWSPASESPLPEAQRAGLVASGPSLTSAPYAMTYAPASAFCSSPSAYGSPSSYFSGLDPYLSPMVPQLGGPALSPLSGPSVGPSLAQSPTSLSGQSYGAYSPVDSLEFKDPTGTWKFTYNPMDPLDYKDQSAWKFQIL

As for AAATTC, the binding signal with FLI1 was 1.31 fold enrichment (6-mer frequency, TF over GST control); with ELK1, 1.31 fold enrichment (6-mer frequency, TF over GST control); with GABPA, 1.4 fold enrichment (6-mer frequency, TF over GST control); with ERG it was 1.24 fold enrichment (6-mer frequency, TF over GST control); in the assay with ELF1, 1.31 fold enrichment (6-mer frequency, TF over GST control); in the assay with EHF it was 1.32 fold enrichment (6-mer frequency, TF over GST control). For the same sequence, the binding signal in the assay with SPI1 is 1.26 fold enrichment (6-mer frequency, TF over GST control); in the assay with SPIB, 1.33 fold enrichment (6-mer frequency, TF over GST control); in the assay with ELK3, 1.42 fold enrichment (6-mer frequency, TF over GST control); with FEV it was 1.26 fold enrichment (6-mer frequency, TF over GST control); in the assay with ETV5, 1.38 fold enrichment (6-mer frequency, TF over GST control); in the assay with HSF1, 1.95 fold enrichment (6-mer frequency, TF over GST control). For the same sequence, the binding signal is 1.34 fold enrichment (6-mer frequency, TF over GST control) in the assay with SPIC; 1.32 fold enrichment (6-mer frequency, TF over GST control) with ELF4; 1.15 fold enrichment (6-mer frequency, TF over GST control) with ELK4; 1.26 fold enrichment (6-mer frequency, TF over GST control) in the assay with ETV2; 1.35 fold enrichment (6-mer frequency, TF over GST control) in the assay with ELF3; 1.51 fold enrichment (6-mer frequency, TF over GST control) in the assay with CRX. In addition, the binding signal with ETV1 was 1.3 fold enrichment (6-mer frequency, TF over GST control).
